# Laboratory results taken from paper PMC10726135, “HNF4α isoforms regulate the circadian balance between carbohydrate and lipid metabolism in the liver”.
# Whole data set: some 18,000 sequences, median “log2 normalized intensity” near 0.39, cut for the highest 2% near 6.6. The list comes from a sample in which the highest values are over-represented; it also holds similar and randomly drawn sequences.
# Molecular target: T1, HNF4alpha2 (COS-7 nuclear extract) (Homo sapiens, UniProt P41235 1-474)
# T1 sequence: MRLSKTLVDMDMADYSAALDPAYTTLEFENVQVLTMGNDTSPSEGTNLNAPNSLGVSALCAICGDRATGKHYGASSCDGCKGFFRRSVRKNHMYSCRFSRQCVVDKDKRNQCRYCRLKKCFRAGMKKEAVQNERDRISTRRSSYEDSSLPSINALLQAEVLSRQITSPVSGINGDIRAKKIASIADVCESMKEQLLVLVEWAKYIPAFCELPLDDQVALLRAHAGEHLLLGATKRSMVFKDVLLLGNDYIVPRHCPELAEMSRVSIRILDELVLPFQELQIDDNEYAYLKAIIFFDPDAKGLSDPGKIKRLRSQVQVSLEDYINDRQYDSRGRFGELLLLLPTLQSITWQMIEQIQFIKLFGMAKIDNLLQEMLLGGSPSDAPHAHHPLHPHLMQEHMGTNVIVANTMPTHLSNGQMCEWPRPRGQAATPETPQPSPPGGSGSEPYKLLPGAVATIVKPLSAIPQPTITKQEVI
# Experiment: protein-binding microarray; COS-7 nuclear extract on double-stranded Agilent 4x180k PBM; binding buffer, salt, pH and temperature not given in the material; high values mean tight binding
# Details: chain copies: 2; label: 3' end of strand 1 on the slide; dsDNA, one strand shown
# Method in brief: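 Nuclear extracts came from COS-7 cells transiently transfected by CaPO4 with a human HNF4α isoform expression vector. They were applied to a custom Agilent SurePrint G3 4x180k array of ~60-nt oligonucleotides, made double-stranded, with ~44,000 test sequences spotted in quadruplicate. Bound HNF4α was imaged at 2-µm resolution on an Agilent G2565CA scanner. Binding signal was taken as background-corrected, normalized gProcessedSignal from Agilent software.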
row,Sequence,binding signal [log2 normalized intensity]
1,GTCCAAGATGGCAATGTTCCTGCTCTGTCAGCCTAGGGAGATTAGAGTATCGGTCGA,-0.996
2,AGACCTTTGACATCACCTAACTTGTGGCTGGCCTAGGGAGATTAGAGTATCGGTCGA,0.674
3,CTCCTCTCCAGCCCATCCTAAGCCCCAGGGGCCTAGGGAGATTAGAGTATCGGTCGA,1.15
4,CGCTCCCCGACCTCCTGCTGCAGCTCTGGGGCCTAGGGAGATTAGAGTATCGGTCGA,0.0682
5,ACCTGGAACTGAAAGAGACCTTTGACATCAGCCTAGGGAGATTAGAGTATCGGTCGA,4.5
6,ATGACCTTTACCCCCATTTGGTAATGGGCCGCCTAGGGAGATTAGAGTATCGGTCGA,4.83
7,TACATTGAACTTTGAACACCTCTTCTTTCTGCCTAGGGAGATTAGAGTATCGGTCGA,4.75
8,TGAGTATCCAAAGGTCAGTGACAAATGTCAGCCTAGGGAGATTAGAGTATCGGTCGA,3.65
9,CTTGTCCAACTCCCCTCCCAAGGCAGCAATGCCTAGGGAGATTAGAGTATCGGTCGA,4
10,CCCGCAGTGAGGGACAAGGCTGTCCCCCATGCCTAGGGAGATTAGAGTATCGGTCGA,1.6
11,AGCACCTGAAGAATTTGGACTTTGCACTAAGCCTAGGGAGATTAGAGTATCGGTCGA,8.43
12,GTCCTTGATAAGCAAGATGACTTTGGTCTAGCCTAGGGAGATTAGAGTATCGGTCGA,1.78
13,AAAGGCGTTTGCTCCCATCCCCCCAAAGGCGCCTAGGGAGATTAGAGTATCGGTCGA,4.99
14,CTGTCACACTTGCCCTTTGCCCTCACTGGTGCCTAGGGAGATTAGAGTATCGGTCGA,7.1
15,TCTGACCAGGCTGATTTAGCTATTTGACCTGCCTAGGGAGATTAGAGTATCGGTCGA,4.02
16,TCTGCAGCAGATGGCCAGCCTTTGGACTTTGCCTAGGGAGATTAGAGTATCGGTCGA,7.15
17,ATCAGTGTACCTGTCCCTACTCAATTATCAGCCTAGGGAGATTAGAGTATCGGTCGA,-0.287
18,CTCTCTTTCTTCCCCCACTCCAAGTTCCTTGCCTAGGGAGATTAGAGTATCGGTCGA,4.22
19,TGGTTTTATGGTGTCTTATCTTCCTCTGGCGCCTAGGGAGATTAGAGTATCGGTCGA,1.96
20,TTTGCCATTTGGAGAGAGTTTGGCCCCAGTGCCTAGGGAGATTAGAGTATCGGTCGA,2.44
21,AGCCCTTATATCCACATGGGTCCAAAGTTCGCCTAGGGAGATTAGAGTATCGGTCGA,8.54
22,GAGTTCTTCAAGTCAGTCAAAATGAATAGTGCCTAGGGAGATTAGAGTATCGGTCGA,1.32

row,Sequence,binding signal [log2 normalized intensity]
1,GCTCTAGACATCGACCTTTGTGGGCTTCAGGCCTAGGGAGATTAGAGTATCGGTCGA,2.69
2,TCTTCAGGCTGGGGCCCCATCGACCTTTGCGCCTAGGGAGATTAGAGTATCGGTCGA,6.79
3,AGGATGGGCCATGACCTTTACCCCCATTTGGCCTAGGGAGATTAGAGTATCGGTCGA,7.65
4,AACCCTTGCACTGCTGGTTTTTGTCAAAGAGCCTAGGGAGATTAGAGTATCGGTCGA,0.709
5,TAAAACCATGCAAATTGCTGACTTTCTGTGGCCTAGGGAGATTAGAGTATCGGTCGA,-0.773
6,GTTCAATGCTTCAGTGAGCCTTGACCTTCAGCCTAGGGAGATTAGAGTATCGGTCGA,4.09
7,AGAGTGAGCAGCACTTTTGGAGTTTGACCTGCCTAGGGAGATTAGAGTATCGGTCGA,7.73
8,GCTAAGAGACAGCTCCACAGCTGGACTTTGGCCTAGGGAGATTAGAGTATCGGTCGA,5.15
9,TGACCTGGTACTATGACCTTTCACCTTTTAGCCTAGGGAGATTAGAGTATCGGTCGA,6.99
10,CGGGTGAAGGTTAAATAGCTCATTAAGCTTGCCTAGGGAGATTAGAGTATCGGTCGA,-0.974
11,CCGCGGCGGGCCCTCGACCTTTGCCCTCCAGCCTAGGGAGATTAGAGTATCGGTCGA,9.87
12,ATGCCCCTCCCAGGGACACATGCCCCTTCCGCCTAGGGAGATTAGAGTATCGGTCGA,5.44
13,TGACAAGCAAACACAAACTATGACCTTTGAGCCTAGGGAGATTAGAGTATCGGTCGA,8.49
14,TACCATGGGAGACCTCAGGGGTCATCAGATGCCTAGGGAGATTAGAGTATCGGTCGA,2.49
15,GGAGAGAGTTTGGCCCCAGTTCCCATGGACGCCTAGGGAGATTAGAGTATCGGTCGA,1.18
16,GGACCTGAGGCTTTTGAGTCAATAATGGACGCCTAGGGAGATTAGAGTATCGGTCGA,1.21
17,CTCCCAAGGTATCCTCCTAGAGTCCAAGGTGCCTAGGGAGATTAGAGTATCGGTCGA,2.68
18,TGAATATGTACATGGACTTTGAACCAAGATGCCTAGGGAGATTAGAGTATCGGTCGA,8.36
19,AGAAGCTTGGTATGTCTGATGAATAGAAAGGCCTAGGGAGATTAGAGTATCGGTCGA,0.62
20,TTTGGCCCCCAGAGCCCCGTGTCTCCCTACGCCTAGGGAGATTAGAGTATCGGTCGA,4.6
21,AGGAGGCACTGATAAGCGTATTTCAACCTTGCCTAGGGAGATTAGAGTATCGGTCGA,0.384
22,AACATGTAATCATTTGGGACAAAGTTCATCGCCTAGGGAGATTAGAGTATCGGTCGA,4.11

row,Sequence,binding signal [log2 normalized intensity]
1,CTTACTCTCTCCCTCCTCCTTTTTTTCCCCGCCTAGGGAGATTAGAGTATCGGTCGA,2.98
2,TTCCTCCCTTGGAATGTGACCTTAGACCCCGCCTAGGGAGATTAGAGTATCGGTCGA,8.18
3,GCATTAACATCAACATGGACTTTGAGTCATGCCTAGGGAGATTAGAGTATCGGTCGA,6.21
4,AAGACTTCCTGGCCTCTCTGCAAATTTGCCGCCTAGGGAGATTAGAGTATCGGTCGA,-0.993
5,AGCTTCTCTTTCTAGGTCACCACCTTTTTTGCCTAGGGAGATTAGAGTATCGGTCGA,1.37
6,CGCATTTCTGCTTCTTCTCATTCTTGGAATGCCTAGGGAGATTAGAGTATCGGTCGA,1.39
7,ATATCCTGACTGCTGACCTTTAAGCCTATAGCCTAGGGAGATTAGAGTATCGGTCGA,3.85
8,AGAGCAAGGGTCAAGGGTCATTTGTTTTTAGCCTAGGGAGATTAGAGTATCGGTCGA,5.91
9,GCAAGCTTGACCTTTGATCCAGGCTCAGTGGCCTAGGGAGATTAGAGTATCGGTCGA,7.48
10,GGCATTCTGACCTTTGTCTCCAGGCAAACTGCCTAGGGAGATTAGAGTATCGGTCGA,4.88
11,GGAGAGCTAGTAAGGAGCTGAGTCATAGTGGCCTAGGGAGATTAGAGTATCGGTCGA,-0.825
12,CTGATCAAAGGTCATTGGTATTGATAGCGCGCCTAGGGAGATTAGAGTATCGGTCGA,4.8
13,GAGCAGCACTTTTGGAGTTTGACCTGGAGCGCCTAGGGAGATTAGAGTATCGGTCGA,5.38
14,AACACAGGTGACCTTTGCTCCGGTTCCCAAGCCTAGGGAGATTAGAGTATCGGTCGA,6.26
15,TAATTGCCCTTTGCCCTTTGCCCAACCCTCGCCTAGGGAGATTAGAGTATCGGTCGA,7.02
16,AATGGTGGGATAGGAGACATGAAGGACATAGCCTAGGGAGATTAGAGTATCGGTCGA,-0.721
17,CAGCAACACTCTACTACTTGACCTTTGAAAGCCTAGGGAGATTAGAGTATCGGTCGA,6.06
18,TAGAAGCAGTGGGACAAAGGTCACAGGAAAGCCTAGGGAGATTAGAGTATCGGTCGA,4.42
19,CAGTCACAGCAGTGGACTTTGACCTTGGCAGCCTAGGGAGATTAGAGTATCGGTCGA,10.2
20,CCCCCACTGCCTGACCCCAAGTAATAGCCGGCCTAGGGAGATTAGAGTATCGGTCGA,5.25
21,TAAACTTTTGATTGCTTAGGCTCTTGTTATGCCTAGGGAGATTAGAGTATCGGTCGA,-0.703
22,TGCTAGAGTACTTGGACTTTAACCTTTAGAGCCTAGGGAGATTAGAGTATCGGTCGA,9.24

row,Sequence,binding signal [log2 normalized intensity]
1,GCCAAGCTCTGGGCTAGTCCCTGAGTATTAGCCTAGGGAGATTAGAGTATCGGTCGA,-0.902
2,AAAAAACCCTAGAGATGTACACAGTTCAAAGCCTAGGGAGATTAGAGTATCGGTCGA,-0.874
3,GAGGTGGGCCCAGGGTTCTCTGTGACCTTTGCCTAGGGAGATTAGAGTATCGGTCGA,6.79
4,GACAGGATATTTTGAGGGCTCAAAGGTTACGCCTAGGGAGATTAGAGTATCGGTCGA,5.37
5,TTAATGTGCTTGTCTGACTGCTGCCAAAGGGCCTAGGGAGATTAGAGTATCGGTCGA,-0.631
6,CTTTGGAACCTGCCCTCTGTCCCATGGTGTGCCTAGGGAGATTAGAGTATCGGTCGA,2.48
7,GGTGACCCCTCAGTTTTTCTCTTTTGACCTGCCTAGGGAGATTAGAGTATCGGTCGA,4.09
8,CACAAAAAGGCTGTCACACTTGCCCTTTGCGCCTAGGGAGATTAGAGTATCGGTCGA,4.82
9,AGACAACCTTTGGTCACTTGTAAGATACTGGCCTAGGGAGATTAGAGTATCGGTCGA,2.43
10,TCTCGCTGCTTCGGCCTTTGACCTCGTGATGCCTAGGGAGATTAGAGTATCGGTCGA,6.52
11,CTGCCAAAGTTCAGCCTTGGGGCCATTCCAGCCTAGGGAGATTAGAGTATCGGTCGA,0.325
12,CCTGGCCATTTCTCAGGTTGTGTTTGCAGTGCCTAGGGAGATTAGAGTATCGGTCGA,1.53
13,CACACTGCAGCAAAACTTTAGGACTTTGAAGCCTAGGGAGATTAGAGTATCGGTCGA,3.31
14,CAATTAGAGCAAAGGTTACTGCAGAGAAGAGCCTAGGGAGATTAGAGTATCGGTCGA,1.54
15,GCAAACCTACCTGAACTTTGCCCCAGAGGAGCCTAGGGAGATTAGAGTATCGGTCGA,5.9
16,TCTTTTCTAAGACATAACACAGGTGACCTTGCCTAGGGAGATTAGAGTATCGGTCGA,4.03
17,ATGGAGCTGGAGGGCAAAGGTCAGAGGCTGGCCTAGGGAGATTAGAGTATCGGTCGA,6.39
18,GAGAAAAAGTCAACACTTAGGGTGGATACTGCCTAGGGAGATTAGAGTATCGGTCGA,-0.81
19,CTTCAAAGGTCGTGTGCTTATCACATCTATGCCTAGGGAGATTAGAGTATCGGTCGA,1.12
